# Hits are enriched below; roughly 3% of the tested compounds scored in any of these assays.
# Tau FP inhib: tau fibrillization inhibition (FP); K18 P301L tau heparin fibrillization, Alexa594 FP, 6 h; Potency, µM (doses to about 57.7 µM), for the others: at the highest dose activity, negative = inhibition, actives largely listed as inhibitors; 0.39% of 280,000 active; AID 1468; also: nearly all actives have a fitted effect of over 55% in size
#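 Human tau K18 […] P301L fragment, 15 uM unlabeled plus 0.24 uM Alexa 594-labeled tau (final), with compound and 20 uM heparin in 100 mM sodium acetate pH 7; 6 hr at 37 C, then Alexa 594 FP read.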
# Tau fibril ThT: blocks human tau fibril formation measured by thioflavin T | recombinant tau K18 P301L, heparin-induced fibrillization, ThT fluorescence | Potency, µM (top dose mostly 57.4 µM), for inactives: at the top dose activity, negative = inhibition, usual class: inhibitors | 2.1% of 270,000 active; also: nearly all actives have a fitted effect of over 55% in size
#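 ThT emission at 510 nm, taken 1 hr after adding 30 uM dye, quantifies aggregates formed when 20 uM heparin acts on human tau K18 P301L for 6 hr at 37 C.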
# TRb-SRC2 inh: TRbeta-SRC2 interaction inhibition; P10828; TRbeta-SRC2 peptide binding, fluorescence polarization; receptor liganded with 1 µM T3; Potency, µM (highest dose often 106 µM), for the others: top-dose activity change, negative = inhibition, actives largely listed as inhibitors; 0.065% of 280,000 active;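 also: plate controls were bound peptide for no effect and peptide without receptor for full effect; nearly all actives have a fitted effect of over 50% in size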
# Target sequence (P10828 whole entry, looked up): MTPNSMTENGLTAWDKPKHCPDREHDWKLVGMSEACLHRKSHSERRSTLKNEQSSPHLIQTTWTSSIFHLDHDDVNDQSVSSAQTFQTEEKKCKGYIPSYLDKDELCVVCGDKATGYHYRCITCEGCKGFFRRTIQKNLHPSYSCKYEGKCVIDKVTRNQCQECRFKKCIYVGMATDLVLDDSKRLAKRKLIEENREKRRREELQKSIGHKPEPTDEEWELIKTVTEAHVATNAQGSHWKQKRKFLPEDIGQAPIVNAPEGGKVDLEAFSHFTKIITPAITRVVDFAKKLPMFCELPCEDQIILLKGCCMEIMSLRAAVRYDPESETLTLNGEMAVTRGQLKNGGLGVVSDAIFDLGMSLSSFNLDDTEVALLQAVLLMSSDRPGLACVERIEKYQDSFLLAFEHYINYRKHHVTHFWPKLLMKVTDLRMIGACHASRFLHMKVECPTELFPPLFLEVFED
#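 Human TRb ligand-binding domain (0.6 uM) is mixed with 20 nM Texas Red SRC2 peptide and 1 uM T3; after compound addition and 5 hr at ambient temperature, polarization is measured and normalized to unbound and bound controls.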
# Tau fluor counter: counter-screen for tau fibril formation inhibitors | tau K18 P301L Alexa594 fluorescence, heparin fibrillization | Potency, µM (series often up to 57.7 µM), for the others: at the highest dose activity change, negative = decrease | 0.93% of 280,000 active | AID 1463; also: nearly all actives have a fitted effect of over 55% in size
#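 Human tau K18 P301L (15 uM unlabeled, 0.24 uM Alexa 594-labeled) in 100 mM sodium acetate pH 7 with 20 uM heparin, 6 hr at 37 C. ThT 30 uM added, 1 hr ambient; Alexa 594 FP and total fluorescence read at 555/632 nm.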
# TexasRed fluor: Texas Red fluorescence interference in TRb-SRC2 counter-screen; AID 1479; 0.29% of 280,000 active; TRb/SRC2 Texas Red total fluorescence interference; Potency, µM (series often up to 106 µM), for the others: top-dose fluorescence change, negative = quenching; active = well fitted curve in either direction with a large enough effect; inconclusive = small, poorly fitted or top-dose-only effect
#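 Human TRβ ligand-binding domain (0.6 uM) and Texas Red SRC2 peptide (20 nM) in Tris buffer with 1 uM T3 and 5% DMSO were incubated with pinned compound for 5 hr at ambient temperature. Total fluorescence was computed as S + 2P (555/632 nm).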
# Starred values were filed as active, the others as inactive; ? = inconclusive; / = no result shown; [ ] = remark or other dose. Unless noted, calls follow the shape of the dose curve; as a rule, active = well fitted curve in the direction sought with a large enough effect; inconclusive = small, poorly fitted or top-dose-only effect, or another doubt; inactive = no such curve, though single readings can be large; an effect the other way counts as inactive or inconclusive. Unless noted, % is scaled to controls: 0 for no effect and ±100 for the full control effect; potency is read from the fitted curve at half-maximal effect.
SMILES,Tau FP inhib,Tau fibril ThT,TRb-SRC2 inh,Tau fluor counter,TexasRed fluor
CCN1C(=O)/C(=C2/C=Cc3ccccc3N2C)OC1=S,-4%,3.2µM*,10%,-15%,0%
CCCCCCCC(=O)Oc1c(Br)cc(C#N)cc1Br,/,/,4%[201 µM],/,2%[201 µM]
O=c1cc(-c2cccc(O)c2O)oc2ccccc12,3%,13µM*,-4%,?,-6%
Cc1ccccc1OCC(=O)Nc1nnc(S(=O)(=O)N2CCCCCC2)s1,-2%,3.2µM*,-2%,-25%,-13%
COc1cccc(N/N=C/c2cccc(Br)c2O)c1,0%,18µM*,-1%,18µM*[quencher],-2%
Cc1ccc(-c2cc(N)n(-c3ccccc3)n2)cc1,9%,?,-32%,-25%,-1%
Cc1cccc(OCCNc2cc(N3CCN(CCO)CC3)ccc2[N+](=O)[O-])c1,-10%,28µM*,-1%,?,-4%
COc1ccc2nc(N3CCCCC3)c(C#N)cc2c1,4%,-7%,-2%,-18%,-3%
O=S(=O)(c1ccccc1)c1nnn2c1nc(NCc1ccccc1)c1cc(Cl)ccc12,?,7%,1%,-3%,-3%
Cc1ccc(S(=O)(=O)c2nc(C)oc2N2CCOCC2)cc1,-3%[2.34 µM],-17%,1%,-13%,1%
COc1ccc(CNC(=O)c2sc(=S)n(-c3ccccc3)c2N)cc1,4%[0.0958 µM],/,-2%,0%[0.0958 µM],-2%
Cc1nn(-c2ccccc2)c2sc(C(=O)Nc3cccc(Cl)c3)cc12,3.2µM*,?,-3%,?,0%
CC1CC=CC2C1C(=O)N(Cc1ccccc1)C2c1ccc(F)c(Br)c1 (stereo unspecified),/,/,4%,/,0%
O=C(CSc1nc(-c2ccccc2)c(-c2ccccc2)[nH]1)Nc1nccs1,2%,?,-12%,14µM*[quencher],-3%
CCOC(=O)C1=C(C)c2ccccc2OC1(CC)C(=O)OCC (stereo unspecified),9%[81.3 µM],-14%[81.4 µM],1%,-13%[81.3 µM],-2%
Cc1cc(-c2nc3ncccc3o2)ccc1NC(=O)c1ccc(Cl)cc1,-5%,?,3%,-10%,0%
O=c1c(N2CCN(c3cccc(Cl)c3)CC2)csc2ccccc12,11%,10µM*,8%,-27%,1%
O=[N+]([O-])c1cccc(N/N=C/c2cccc(O)c2O)c1,5%,7.9µM*,-6%,16µM*[quencher],-12%
C/C(=N\NC(=O)CCc1c[nH]c2ccccc12)c1ccc([N+](=O)[O-])cc1,15%,10µM*,-1%,?,-5%
CCOC(=O)C1(C)/C(=N/Nc2ccc(S(N)(=O)=O)cc2)C(=O)C(=O)N1c1ccccc1 (stereo unspecified),-1%,11µM*,-1%,-23%,-3%
COC(=O)N=Nc1c(O)n(Cc2ccccc2)c2ccccc12,-11%,?,2%,-14%,-2%
O=C(Nc1ccc(F)cc1)C1=CC(=O)N2CCN=C2S1,?,18µM*,-1%,-14%,0%
Cc1cc(N2CCN(C)CC2)nc2ccc(NC(=O)Nc3ccc(Cl)cc3)cc12,-13%,13µM*,1%,10µM*[quencher],-2%
Cc1ccc(NC(=O)c2c(Nc3ccccc3C)sc(C(=O)c3ccccc3)c2N)cc1,2%,-16%,4%,?,3%
CC(C)Oc1cc(NC(=O)CSCC(=O)Nc2cccc(C(F)(F)F)c2)c(Cl)cc1Cl,35µM*,-12%,-2%,?,-3%
CC1=NN(c2ccccc2)C(=O)C1N=Nc1ccc(C)cc1 (stereo unspecified),-2%,-20%,2%,-12%,-1%
CC1(OC(=O)CCc2ccccc2)C(=O)C=C2C=C(c3ccsc3)OC=C2C1=O (stereo unspecified),?,25µM*,8%,-11%,0%

# High-throughput results: PubChem BioAssay, National Center for Advancing Translational Sciences (NCATS)
